Most compounds without a hit are left out; they make up all but 2.4% or so of the library.
ULK1 inh: human ULK1 kinase inhibition, primary screen | 1.9% of 30,000 active | inhibition, % at 5.96 µM | AID 1259251 | AlphaScreen Atg13 phosphorylation by ULK1, luminescence; in the data active = inhibition above about 43%;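 note: 0% = median of compound wells and 100% = no enzyme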
ASK1 inh: inhibitors of human ASK1 kinase; Q99683; AlphaScreen MKK6 phosphorylation by ASK1, luminescence; inhibition, % at 7.44 µM; 0.99% of 22,000 active; AID 1159602; in the data active = inhibition above about 35%;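 note: 0% = median of compound wells and 100% = no enzyme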
Target sequence (Q99683 whole entry, looked up): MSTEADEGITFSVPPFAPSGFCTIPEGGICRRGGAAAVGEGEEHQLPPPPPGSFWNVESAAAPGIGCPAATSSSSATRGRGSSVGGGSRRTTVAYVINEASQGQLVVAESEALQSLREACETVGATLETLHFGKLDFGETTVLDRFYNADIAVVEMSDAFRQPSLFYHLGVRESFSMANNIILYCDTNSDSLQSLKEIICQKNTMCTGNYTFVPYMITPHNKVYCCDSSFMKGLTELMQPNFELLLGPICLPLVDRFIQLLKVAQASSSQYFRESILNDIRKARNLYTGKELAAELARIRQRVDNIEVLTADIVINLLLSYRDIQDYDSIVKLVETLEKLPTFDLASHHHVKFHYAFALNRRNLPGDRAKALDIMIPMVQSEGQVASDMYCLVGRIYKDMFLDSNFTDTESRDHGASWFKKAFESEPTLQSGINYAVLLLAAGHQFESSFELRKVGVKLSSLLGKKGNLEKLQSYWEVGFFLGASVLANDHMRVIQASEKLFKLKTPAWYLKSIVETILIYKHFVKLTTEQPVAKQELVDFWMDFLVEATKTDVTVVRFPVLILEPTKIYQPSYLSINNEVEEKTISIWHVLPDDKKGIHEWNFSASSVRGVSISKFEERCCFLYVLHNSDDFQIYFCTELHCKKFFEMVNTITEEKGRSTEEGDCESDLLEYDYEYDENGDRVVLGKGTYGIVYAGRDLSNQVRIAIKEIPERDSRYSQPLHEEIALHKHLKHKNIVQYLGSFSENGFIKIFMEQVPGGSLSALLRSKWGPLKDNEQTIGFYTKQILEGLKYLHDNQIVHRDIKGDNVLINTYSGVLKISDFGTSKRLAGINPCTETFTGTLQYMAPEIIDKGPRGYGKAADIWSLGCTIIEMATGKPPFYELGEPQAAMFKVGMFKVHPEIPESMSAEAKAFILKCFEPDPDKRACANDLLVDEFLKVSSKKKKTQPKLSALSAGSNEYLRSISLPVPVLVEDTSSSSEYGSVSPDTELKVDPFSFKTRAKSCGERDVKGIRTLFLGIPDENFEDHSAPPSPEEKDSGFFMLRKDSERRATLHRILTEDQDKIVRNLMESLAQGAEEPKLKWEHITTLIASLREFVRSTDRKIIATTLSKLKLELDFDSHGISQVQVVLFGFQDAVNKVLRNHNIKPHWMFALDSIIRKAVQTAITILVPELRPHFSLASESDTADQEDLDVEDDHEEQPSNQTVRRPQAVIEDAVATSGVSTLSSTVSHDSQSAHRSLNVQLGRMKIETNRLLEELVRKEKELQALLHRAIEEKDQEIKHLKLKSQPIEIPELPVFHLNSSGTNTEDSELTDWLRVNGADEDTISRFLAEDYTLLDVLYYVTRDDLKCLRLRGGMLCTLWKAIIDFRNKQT
TruHits interf: interferes with AlphaScreen TruHits signal in ASK1 counter-screen; 20% of 220 active; AID 1159604; AlphaScreen TruHits beads, signal interference counterscreen; IC50, µM; shares compounds with ASK1 inh;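 active = IC50 of 10 µM or lower in the counterscreen; inactive = IC50 above 10 µM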;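 note: loss of AlphaScreen light from TruHits beads alone with no ASK1 enzyme present; potency of signal reduction so a low IC50 flags an assay artifact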
Starred values were filed as active, the others as inactive.

Results for CC(C)n1cnc2c(NCc3nc4ccccc4[nH]3)nc(Nc3ccccn3)nc21 ?
ULK1 inh: 25.3; ASK1 inh: 1.3

Results for c1cc(-n2cnc3c(Nc4ccc(N5CCOCC5)cc4)nc(N4CCN(Cc5ccc6c(c5)OCO6)CC4)nc32)cs1 ?
ULK1 inh: 18.5; ASK1 inh: 50.7*; TruHits interf: inactive

How did Cc1ncn(-c2ccc(Nc3nccc(-c4ccc(C#N)c(N5CCC(O)CC5)c4)n3)cc2)n1 do in these assays?
ULK1 inh: -1.3; ASK1 inh: -6.1

What do the screens show for `CNC(=O)c1ncccc1Nc1cc(Nc2ccc3[nH]ncc3c2)ncc1C(F)(F)F`?
ULK1 inh: 23.9; ASK1 inh: 5.5

How did CC(=O)Nc1ccc(Nc2cc(Nc3cccc(N(C)C)c3)ncn2)cc1 do in these assays?
ULK1 inh: 1.6; ASK1 inh: -7.4

Results for CC(C)n1cnc2c(Nc3ccc(N4CCOCC4)cc3)nc(-c3cccc(N)c3)nc21 ?
ULK1 inh: 25.5; ASK1 inh: 4.4

What do the screens show for `Cc1cc(Nc2ccc3c(c2)OCO3)nc(Nc2ccc(N3CCOCC3)cc2)n1`?
ULK1 inh: -17.7; ASK1 inh: 73.4*; TruHits interf: inactive

How did c1ccc(-c2cc(NCC3CCCO3)ncn2)cc1 (centres undefined) do in these assays?
ULK1 inh: 5.4; ASK1 inh: -11.6

How did Fc1ccc(-c2c(-c3ccnc(Nc4ccc(N5CCOCC5)cc4)c3)noc2NCc2ccccc2)cc1 do in these assays?
ULK1 inh: 9.6; ASK1 inh: 36.6*; TruHits interf: >19.2

What do the screens show for `FC(F)(F)c1ccc(Cn2cnc3c(Nc4ccccc4)nc(Nc4ccc(N5CCOCC5)cc4)nc32)cc1`?
ULK1 inh: -17.9; ASK1 inh: 28.5

What do the screens show for `O=C(Nc1ccc2[nH]ncc2c1)C(O)c1ccc(Cl)cc1` (centres undefined)?
ULK1 inh: 9.3; ASK1 inh: -14.5

How did O=C(NCc1cccnc1)c1cc(=O)oc2cc(OCc3ccccc3)ccc12 do in these assays?
ULK1 inh: -2.1

How did O=C1CCCN1CCCNc1nc(Nc2ccncc2)nc2c1ncn2-c1ccsc1 do in these assays?
ULK1 inh: 25.9; ASK1 inh: 9.4

Results for c1ccc(CN2CCC(Nc3ncnc4nc(Nc5cnccn5)[nH]c34)CC2)cc1 ?
ULK1 inh: 11.9; ASK1 inh: -2.6

What do the screens show for `FC(F)(F)c1ccc(Cn2cnc3c(Nc4ccc(N5CCOCC5)cc4)nc(NC4CCN(Cc5ccccc5)CC4)nc32)cc1`?
ULK1 inh: -4.7; ASK1 inh: 36.6*; TruHits interf: inactive

What do the screens show for `Cc1ccc(C(=O)c2oc3ccc(N)cc3c2C)cc1`?
ULK1 inh: -31.4

How did CCCNc1nc(NCCN2CCOCC2)nc2c1ncn2-c1ccsc1 do in these assays?
ULK1 inh: 2.1; ASK1 inh: -14.1

What do the screens show for `O=C(Cc1cn(-c2ccc(Nc3ccc4ncccc4c3)nn2)c2ccccc12)Nc1ccc(N2CCOCC2)cc1`?
ULK1 inh: 17.8; ASK1 inh: 24.1

How did Cc1cnc(Nc2ccc(-n3ccnc3)cc2)nc1Nc1ccccc1 do in these assays?
ULK1 inh: 35.1; ASK1 inh: -32.5

Results for COc1cc2nc(Nc3cccc(N(C)C)c3)nc(Nc3ccccc3)c2cc1OC ?
ULK1 inh: -20.5; ASK1 inh: 42.2*; TruHits interf: 4.34*

Results for Nc1cc(NCc2ccccc2)ncn1 ?
ULK1 inh: 1.2; ASK1 inh: -2.4

Results for c1cc(-n2cnc3c(Nc4ccc5c(c4)OCO5)nc(Nc4ccc(N5CCOCC5)cc4)nc32)cs1 ?
ULK1 inh: 29.4; ASK1 inh: 49.7*; TruHits interf: inactive

How did FC(F)(F)c1ccc(Cn2cnc3c(Nc4ccc(N5CCOCC5)cc4)nc(Nc4cnccn4)nc32)cc1 do in these assays?
ULK1 inh: -0.5; ASK1 inh: 11.6

Results for CC(C)n1cnc2c(NCc3ccccc3)nc(NCc3cccnc3)nc21 ?
ULK1 inh: 1.9; ASK1 inh: -6.9

Results for O=C(NC1CC1)c1cccc(-c2ccc(N3CCOCC3)nc2)n1 ?
ULK1 inh: 3.4; ASK1 inh: -5.4

What do the screens show for `CCN(CC)c1nc(Nc2ccccc2)nc(N2CCN(Cc3ccc4c(c3)OCO4)CC2)n1`?
ULK1 inh: -7.0; ASK1 inh: 13.4

Results for COc1cc(Nc2nc(NC3CCN(Cc4ccccc4)CC3)nc3c2ncn3C(C)C)cc(OC)c1OC ?
ULK1 inh: -2.5; ASK1 inh: 16.4

What do the screens show for `CC(C)n1cnc2c(Nc3ccc4c(c3)OCO4)nc(Nc3ccc4ncccc4c3)nc21`?
ULK1 inh: 36.2; ASK1 inh: 24.1

What do the screens show for `COc1ccc(-c2cccc(C(=O)NCCc3ccc(O)cc3)c2)cc1`?
ULK1 inh: -12.2; ASK1 inh: -11.0

How did CCNc1nc(Nc2ccc(N3CCOCC3)cc2)c2ncn(CCN3CCCC3=O)c2n1 do in these assays?
ULK1 inh: -7.6; ASK1 inh: 3.5

Results for O=C(O)c1cc(O)c(O)c(O)c1 ?
ULK1 inh: -7.6

How did c1nc(Nc2ccc(N3CCOCC3)cc2)c2[nH]c(N3CCN(Cc4ccc5c(c4)OCO5)CC3)nc2n1 do in these assays?
ULK1 inh: 41.9; ASK1 inh: 42.9*; TruHits interf: >13.8

What do the screens show for `Oc1ccc(CCNc2nc(N3CCN(c4ccccn4)CC3)nc3c2ncn3-c2ccsc2)cc1`?
ULK1 inh: 1.7; ASK1 inh: 38.8*; TruHits interf: >21.3

How did CC(C)n1cnc2c(NC3CCN(Cc4ccccc4)CC3)nc(Nc3ccncc3)nc21 do in these assays?
ULK1 inh: 8.7; ASK1 inh: -5.0

Results for COc1cc(N2CCOCC2)ccc1Nc1cc(Nc2ccccc2-c2ncco2)c(C(F)(F)F)cn1 ?
ULK1 inh: 31.3; ASK1 inh: 20.0

How did COc1cc(NC(=O)c2cccc(-n3cc(/C=C/C(=O)c4ccccc4)cn3)c2)ccc1CN(C)C do in these assays?
ULK1 inh: 21.0; ASK1 inh: -17.6

Results for CC(C)n1cnc2c(Nc3ccc(N4CCOCC4)cc3)nc(N3CCN(Cc4ccc5c(c4)OCO5)CC3)nc21 ?
ULK1 inh: 3.9; ASK1 inh: 40.7*; TruHits interf: inactive

Results for COCCNc1cc(-c2ccccn2)nc(-c2cccnc2)n1 ?
ULK1 inh: 3.5

Results for c1cc(-n2cnc3c(NC4CC4)nc(Nc4ccc(N5CCOCC5)cc4)nc32)cs1 ?
ULK1 inh: 24.8; ASK1 inh: 42.7*; TruHits interf: >20.1

How did O=C(NCCc1ccc(O)cc1)c1ccc2nc(Nc3ccncc3)sc2c1 do in these assays?
ULK1 inh: -7.0; ASK1 inh: -6.6

What do the screens show for `COc1ccc(CCNc2nc(Nc3ccc(N4CCOCC4)cc3)ncc2C)cc1`?
ULK1 inh: 27.3; ASK1 inh: 40.4*; TruHits interf: >19.9

How did c1cc(Nc2ccc3c(c2)OCO3)nc(N2CCN(Cc3ccc4c(c3)OCO4)CC2)n1 do in these assays?
ULK1 inh: -30.2; ASK1 inh: 37.0*; TruHits interf: >20.1

What do the screens show for `Cc1cc(NC2CCN(Cc3ccccc3)CC2)nc(Nc2ccc(N3CCOCC3)cc2)n1`?
ULK1 inh: 5.8; ASK1 inh: 40.0*; TruHits interf: inactive

What do the screens show for `Cn1c(Nc2nc(N)c3ncn(Cc4ccc(C(F)(F)F)cc4)c3n2)nc2ccccc21`?
ULK1 inh: -9.1; ASK1 inh: -0.9

High-throughput results (PubChem)
